Screening results as filed in PubChem BioAssay.
Giardia FBPA inh: qHTS Assay for Inhibitors of Fructose-1,6-bisphosphate Aldolase from Giardia Lamblia | A8B2U2 | purified Giardia FBPA | Potency, µM (series often up to 59.6 µM), for inactives: at the highest dose activity, negative = inhibition, most hits filed as inhibitors | 0.71% of 290,000 active | AID 2451, 2010; further: potency means the concentration at half of the fitted maximal effect; on the % scale 0 is the no-effect control and ±100 the full control effect; nearly all actives have a fitted effect of over 55% in size
Target sequence (A8B2U2 whole entry, looked up): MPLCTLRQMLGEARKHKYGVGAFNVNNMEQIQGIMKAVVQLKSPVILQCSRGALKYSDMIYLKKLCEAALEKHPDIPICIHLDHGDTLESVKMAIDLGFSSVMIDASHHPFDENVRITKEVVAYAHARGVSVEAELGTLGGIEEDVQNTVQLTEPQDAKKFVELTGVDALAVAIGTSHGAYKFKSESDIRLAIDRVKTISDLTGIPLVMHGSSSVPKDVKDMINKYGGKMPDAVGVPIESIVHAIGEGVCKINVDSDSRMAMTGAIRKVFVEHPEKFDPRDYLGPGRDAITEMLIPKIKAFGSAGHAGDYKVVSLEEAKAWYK
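40 nM FBPA preincubated 10 min at RT with compound (up to 57.5 uM final), then substrate plus GAPDH/TPI/NAD/arsenate coupling and diaphorase/resazurin added. Fluorescence read after 20 min at RT, 525/598 nm.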
TbPYK inhibitor: qHTS of Trypanosoma Brucei Inhibitors | TbPYK enzyme, Kinase-Glo Plus ATP luminescence, 45 min | Potency, µM (series often up to 76.8 µM), for inactives: at the top dose activity, negative = inhibition, usual class: inhibitors | 0.12% of 410,000 active | AID 624173, 2012; further: potency means the concentration at half of the fitted maximal effect; on the % scale 0 is the no-effect control and ±100 the full control effect; nearly all actives have a fitted effect of over 50% in size
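TbPYK + substrate in 50 mM TEA pH 7.2, 100 mM KCl, 10 mM MgCl2, 0.05% BSA, 0.01% Tween-20; cpd pinned; ADP 130 uM final; 45 min RT; Kinase-Glo Plus 10 min; luminescence endpoint.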
Shiga inhibitor: A qHTS for Small Molecule Inhibitors of Shiga Toxin | Vero cells, Shiga toxin protein synthesis inhibition reporter | 9.2% of 290,000 active | inhibition, % at 38.7 µM | AID 2315, 2010; in the data active means inhibition mostly above about 28%, no sharp cut-off; inactive means mostly below about 43%; further: 0% is about no effect
LmPK inhibitor: qHTS Assay for Inhibitors of Leishmania Mexicana Pyruvate Kinase (LmPK) | purified LmPK, Kinase-Glo ATP luminescence, 1 h | Potency, µM (top dose mostly 57.5 µM), for inactives: at the highest dose activity change, negative = inhibition, actives largely listed as inhibitors | 0.37% of 290,000 active; further: potency means the concentration at half of the fitted maximal effect; on the % scale 0 is the no-effect control and ±100 the full control effect
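Kinase-Glo luminescence read after 1 h RT reaction of 0.1 nM LmPK with 0.5 mM PEP and 0.1 mM ADP. Activity scaled between uninhibited and enzyme-free controls.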
Sm TGR block: qHTS Assay for the Inhibitors of Schistosoma Mansoni Peroxiredoxins. 3% of 360,000 active. purified TGR, DTNB reduction, TNB absorbance 405 nm. Potency, µM (highest dose often 114 µM), without a hit: top-dose activity change, negative = inhibition, hits mostly inhibitors. Schistosoma mansoni thioredoxin glutathione reductase (TGR), Q962Y6; further: potency means the concentration at half of the fitted maximal effect; on the % scale 0 is the no-effect control and ±100 the full control effect; nearly all actives have a fitted effect of over 60% in size
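Kinetic colorimetric format: TGR-catalysed, NADPH-driven DTNB reduction monitored via TNB absorbance. Enzyme dispensed at 20 nM; compound exposure 15 min at room temperature before reaction start.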
Cycloheximide cs: Cycloheximide Counterscreen for Small Molecule Inhibitors of Shiga Toxin; cell reporter, cycloheximide protein synthesis inhibition counterscreen; max response, %; 12% of 300,000 active; AID 2314, 2010; in the data active means max response mostly above about 13%, no sharp cut-off; inactive means mostly below about 14%; further: read at 38.3 µM for the half of the compounds with a filed dose; 0% is about no effect
* = called active by the depositor; ? = inconclusive; . = no result shown; [ ] = remark or other dose. The full list was thinned out, with hits kept by preference. Unless noted, the call rests on the fitted dose curve; in most records, active means well fitted curve in the direction sought with a large enough effect; inconclusive means small, poorly fitted or top-dose-only effect, or another doubt; inactive means no such curve, though single readings can be large; an effect the other way counts as inactive or inconclusive.

SMILES	Giardia FBPA inh	TbPYK inhibitor	Shiga inhibitor	LmPK inhibitor	Sm TGR block	Cycloheximide cs
Cc1ccc(CSc2nnc(SCC(=O)N/N=C/c3ccc(C(=O)O)cc3)s2)cc1	15%	0%	37	-2%	-7%	13*
O=C(COC(=O)c1ccccc1)NC(=O)NC1CCCC1	.	-3%	.	.	-9%	.
O=C(O)c1cccc(N/N=C/C2=C(Cl)c3cc(Cl)ccc3SC2)c1	24%	1%	129*	13%	?	65*
O=C(NC(=S)Nc1nc2ccccc2s1)c1cccs1	?	0%	74*	-5%	?	82*
O=C(CN1CCCc2ccccc21)NC(=O)NCc1ccco1	?	-6%	19	11%	-31%	11
Cc1ccc(S(=O)(=O)N(CC(=O)Nc2c(C)cccc2C)c2cccc(Cl)c2)cc1	.	-8%	.	.	1%	.
O=C(O)c1ccc(N/N=C/c2cc(Br)cs2)cc1	19%	4%	29	-2%	-2%	25*
N#Cc1ccc(Nc2nc(-c3ccccc3)cs2)cc1	.	1%	.	.	.	.
COc1ccc(-c2csc(NCc3ccco3)n2)cc1	-8%	-7%	72*	-3%	-11%	42*
O=C(CCNS(=O)(=O)c1cccc2nsnc12)Nc1ccc(F)cc1	.	4%	.	.	2%	.
Cc1ccc(S(=O)(=O)CCC(=O)N(CCN2CCOCC2)c2nc3ccccc3s2)cc1	.	-12%	.	.	35µM*	.
O=C(Nc1ccc(C(=O)N2CCCC2)cc1)c1ccc2c(c1)OCO2	3%	1%	36	16µM*	-18%	27*
COc1cc(C(=O)OCC(=O)N2CCNC2=O)cc(Cl)c1OC	.	3%	.	.	-8%	.
CCc1nnc(NC(=O)C=C(C)C)s1	0%	0%	39*	2%	3%	32*
COc1ccc(OC)c(NCc2cccn2-c2nnc(N3CCCCC3)s2)c1	.	-18%	.	.	-15%	.
CC(=O)Nc1ccc(S(=O)(=O)NCCc2csc3nc(-c4ccc(Cl)cc4)nn23)cc1	.	1%	.	.	10%	.
COc1cc(/C=N/NC(=O)c2cccc([N+](=O)[O-])c2)ccc1OCc1ccc(C)cc1	1%	4%	62*	-1%	9%	22*
O=C(O)c1ccc(CSc2nnc(Cc3ccccc3)o2)cc1	15%	-9%	-8	-1%	-3%	-4
C/C(=N\NC(=O)c1ccccc1)c1c(O)n(C2CCCCC2)c(=O)[nH]c1=O	.	3%	67*	10%	-7%	41*
O=C(OCCOc1ccccc1Cl)c1ccc(-n2cnnn2)cc1	0%	-6%	75	4%	7%	36*
COc1ccc2nc(NC(=O)c3ccccc3F)sc2c1	4%	-13%	56*	-3%	-33%	27*
O=C(Cc1ccccc1[N+](=O)[O-])NCCc1ccc(F)cc1	-3%	-2%	3	1%	0%	1
CN1C(=O)C(=Cc2ccc(OCCN(C)c3ccccn3)cc2)C(=O)N(C)C1=O	0%	-9%	37	-5%	0%	21*
CC1CCc2c(sc(NC(=O)c3cc(-c4ccc(F)cc4)on3)c2C(N)=O)C1 (stereo not drawn)	.	2%	.	.	0%	.
CN(C)c1ccc(N=Nc2ccccc2C(=O)OCC(=O)NC2CCCC2)cc1	0%	-20%	26*	-8%	-12%	24*
SMILES	Giardia FBPA inh	TbPYK inhibitor	Shiga inhibitor	LmPK inhibitor	Sm TGR block	Cycloheximide cs
CC(=O)c1cccc(N2C(=O)CN(S(C)(=O)=O)CC2(C)C(=O)NC2CCCC2)c1 (stereo not drawn)	.	4%[15.4 µM]	.	.	2%	.
COc1ccc(C2=CC(c3ccc(F)cc3)n3ncc(C(=O)Nc4ccc(C)cc4)c3N2)cc1 (stereo not drawn)	.	2%	.	.	27%	.
CCN1CCN(C(=O)/C=C/c2ccc(C)cc2)CC1	-5%	1%	18	5%	0%	8
COc1cc(/C=N/n2nnnc2N)ccc1O	2%	8%	-15	3%	11%[11.4 µM]	-1
COc1ccccc1NC(=O)C1=C(C)NC(SCC(=O)Nc2ccc(C(=O)O)cc2)=C(C#N)C1c1cccs1 (stereo not drawn)	-5%	-26%	-2	7%	45µM*	-2
CC(=O)N1CCN(C(=O)c2ccc3oc(CCCc4ccccc4)nc3c2)CC1	18%	-2%	16	4%	0%	35*
CCOc1ccc(Oc2ccc(C(F)(F)F)cc2N)cc1	0%	-5%	44	5%	-5%	16*
COc1ccc(-c2nc(CSCC(=O)NCCc3ccc(OC)c(OC)c3)c(C)o2)cc1	.	5%	.	.	-3%	.
CCOc1ccccc1N1CCN(C(=O)C2=CC=CN3CCS(=O)(=O)N=C23)CC1	.	-22%	.	.	-30%	.
COC(=O)c1sccc1NC(=O)c1cc2c(s1)CCCC2	-7%	-3%	-10	-7%	-6%	13*
Cc1ccc(C(=O)Nc2nc(=O)n(C)s2)cc1	-24%	-5%	73*	-18%	3%	36*
CC(=O)c1ccc(OCc2cc(C(=O)NCCc3ccc(Cl)cc3)no2)cc1	8%	6%	48*	8%	1%	19*
COc1ccc(-n2c(CN3CCOCC3)nc3ccc([N+](=O)[O-])cc3c2=O)c(OC)c1	-22%	-7%	26	0%	45µM*	3
Cc1cccc(NC(=O)c2sc3nc(-c4cc5ccc(O)cc5oc4=O)[nH]c(=O)c3c2C)c1	.	?	.	.	-1%	.
c1ccc2oc(-c3ccn[nH]3)cc2c1	-7%	-6%	90*	-2%	27%	39*
O=c1c(-c2ccc(F)cc2)nc2cnc(N3CCOCC3)nc2n1Cc1ccc(F)cc1	-12%	.	.	.	.	.
COC(=O)c1sccc1NC(=O)Nc1ccc(C)cc1	.	-27%	87*	-22%	-10%	45*
Fc1ccc(CSc2ccc(-c3cccs3)nn2)cc1	2%	-2%	38	2%	1%	30*
Cc1cc(Cl)ccc1NC(=S)NCCc1ccc(Cl)cc1	5%	2%	52	-1%	4%	9.5*
CC(C)(C)c1ccc(C(=O)N/N=C/c2ccccn2)cc1	-2%	-18%	85*	0%	0%	45*
CSc1ccccc1OCc1cc(C(=O)N(C)CCn2nc(C)cc2C)no1	.	0%	30*	-7%	0%	31*
N/C(=N\OC(=O)CC1CCCCC1)c1ccc(Cl)cc1	.	6%	73*	-14%	-9%	30*
COc1cc(NC(=O)c2cc3ccccc3o2)ccc1NC(=O)c1ccco1	18%	1%	-2	-3%	7%	-5
O=C(c1cc(-c2cccc(O)c2)on1)N1CCCCC1	5%	-4%	37*	-22%	-11%	35*
COc1ccc(OC)c(N/C(C)=C/C(=O)c2ccncc2)c1	-4%	-3%	-11	-7%	?	-3
